# Reference: PMC7862700, “An all-to-all approach to the identification of sequence-specific readers for epigenetic DNA modifications on cytosine”
# What was measured:
# Assay in all cases: DAPPL (digital affinity profiling via proximity ligation, sequencing); 10 mM Tris-HCl pH 7.5, 50 mM NaCl, 1 mM DTT, 4% glycerol, room temperature, 30 min; GST-TFs on glutathione beads, 16-mer random dsDNA library, 0.1% formaldehyde crosslink after washing; high values mean tight binding
# FLI1 = biological target: T1, FLI1 (Homo sapiens, UniProt Q01543 1-452); details: protein: recombinant; tags: N-terminal GST; dsDNA, one strand shown
# T1 sequence: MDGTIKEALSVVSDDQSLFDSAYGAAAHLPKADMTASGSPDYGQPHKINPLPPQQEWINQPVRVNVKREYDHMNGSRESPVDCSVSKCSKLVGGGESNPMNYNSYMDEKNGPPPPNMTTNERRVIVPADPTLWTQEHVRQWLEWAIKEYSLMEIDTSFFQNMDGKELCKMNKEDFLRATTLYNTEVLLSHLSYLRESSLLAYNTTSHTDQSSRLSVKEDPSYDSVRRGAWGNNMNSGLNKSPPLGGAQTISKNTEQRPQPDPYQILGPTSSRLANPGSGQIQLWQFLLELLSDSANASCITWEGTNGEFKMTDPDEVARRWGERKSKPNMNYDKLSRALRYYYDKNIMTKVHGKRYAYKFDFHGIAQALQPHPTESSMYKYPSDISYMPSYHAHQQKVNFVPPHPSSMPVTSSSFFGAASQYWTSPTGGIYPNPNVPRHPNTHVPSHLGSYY
# Outline: (§1)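 Human transcription factors carrying a GST fusion were produced in yeast, bound to glutathione beads, tagged with DNA barcodes and pooled together with a tag-only sample. Each pool was held with 200 nmole of a random double-stranded 16-mer DNA library in Tris/NaCl/DTT/glycerol buffer for 30 min at room temperature, then washed, crosslinked in 0.1% formaldehyde, proximity-ligated with BsaI/T4 ligase (1 h, 37 °C), PCR-amplified and sequenced on an Illumina NextSeq500. Binding signal is the read frequency of each hexamer for a given factor divided by its frequency in the tag-only sample.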
# ELK1 = biological target: T2, ELK1 (Homo sapiens, UniProt P19419 1-428); details: protein: recombinant; tags: N-terminal GST; dsDNA, one strand shown
# T2 sequence: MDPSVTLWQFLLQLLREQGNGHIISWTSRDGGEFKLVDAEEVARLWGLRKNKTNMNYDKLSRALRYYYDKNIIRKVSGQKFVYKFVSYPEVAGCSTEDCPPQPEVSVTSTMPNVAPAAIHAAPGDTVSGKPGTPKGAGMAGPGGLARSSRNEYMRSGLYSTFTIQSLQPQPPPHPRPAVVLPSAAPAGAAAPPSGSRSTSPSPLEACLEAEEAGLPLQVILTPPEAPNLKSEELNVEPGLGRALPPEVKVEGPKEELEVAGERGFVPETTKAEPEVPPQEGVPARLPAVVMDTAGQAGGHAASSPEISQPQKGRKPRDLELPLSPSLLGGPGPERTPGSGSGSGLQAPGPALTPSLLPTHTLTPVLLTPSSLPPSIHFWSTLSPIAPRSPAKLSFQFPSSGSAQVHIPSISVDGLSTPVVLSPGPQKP
# Outline: as §1
# GABPA = biological target: T3, GABPA (Homo sapiens, UniProt Q06546 1-454); details: protein: recombinant; tags: N-terminal GST; dsDNA, one strand shown
# T3 sequence: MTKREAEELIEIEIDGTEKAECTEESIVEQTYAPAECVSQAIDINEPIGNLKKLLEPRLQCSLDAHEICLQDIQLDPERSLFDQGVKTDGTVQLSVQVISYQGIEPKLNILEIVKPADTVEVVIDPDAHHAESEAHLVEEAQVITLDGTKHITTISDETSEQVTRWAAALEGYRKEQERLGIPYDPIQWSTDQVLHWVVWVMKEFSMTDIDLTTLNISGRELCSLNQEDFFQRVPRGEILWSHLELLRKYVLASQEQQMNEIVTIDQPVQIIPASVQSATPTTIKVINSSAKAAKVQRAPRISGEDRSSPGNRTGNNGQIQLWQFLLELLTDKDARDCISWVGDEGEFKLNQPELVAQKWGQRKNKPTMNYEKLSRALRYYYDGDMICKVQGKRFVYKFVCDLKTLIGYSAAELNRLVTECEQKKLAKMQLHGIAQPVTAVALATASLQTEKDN
# Outline: as §1
# ERG = biological target: T4, ERG (Homo sapiens, UniProt P11308 1-479); details: protein: recombinant; tags: N-terminal GST; dsDNA, one strand shown
# T4 sequence: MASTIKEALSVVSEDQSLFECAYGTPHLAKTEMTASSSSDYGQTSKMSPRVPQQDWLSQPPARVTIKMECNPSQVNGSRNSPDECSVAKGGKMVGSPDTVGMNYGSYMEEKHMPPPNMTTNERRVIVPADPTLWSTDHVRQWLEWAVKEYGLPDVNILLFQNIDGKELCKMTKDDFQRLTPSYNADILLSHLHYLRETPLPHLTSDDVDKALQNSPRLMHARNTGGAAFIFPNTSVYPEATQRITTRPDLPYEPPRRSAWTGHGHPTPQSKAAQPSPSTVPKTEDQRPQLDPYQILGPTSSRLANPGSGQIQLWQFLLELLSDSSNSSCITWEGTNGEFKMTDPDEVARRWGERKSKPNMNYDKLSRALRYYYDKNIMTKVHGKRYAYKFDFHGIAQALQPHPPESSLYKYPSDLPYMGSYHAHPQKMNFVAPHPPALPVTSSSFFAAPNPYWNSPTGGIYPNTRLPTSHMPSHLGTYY
# Outline: as §1
# ELF1 = ELF1 (Homo sapiens, UniProt P32519 1-619); details: protein: recombinant; tags: N-terminal GST; dsDNA, one strand shown
# Outline: as §1
# EHF = biological target: T5, EHF (Homo sapiens, UniProt Q9NZC4 1-300); details: protein: recombinant; tags: N-terminal GST; dsDNA, one strand shown
# T5 sequence: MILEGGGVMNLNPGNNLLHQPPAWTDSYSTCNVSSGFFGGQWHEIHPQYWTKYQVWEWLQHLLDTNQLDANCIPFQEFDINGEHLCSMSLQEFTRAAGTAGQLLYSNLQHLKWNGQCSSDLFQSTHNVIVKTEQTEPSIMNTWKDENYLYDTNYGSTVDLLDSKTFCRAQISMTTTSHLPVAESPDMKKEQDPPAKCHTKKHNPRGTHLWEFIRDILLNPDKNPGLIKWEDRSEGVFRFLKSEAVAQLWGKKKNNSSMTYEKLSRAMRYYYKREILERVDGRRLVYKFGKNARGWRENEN
# Outline: as §1
# SPI1 = SPI1 (Homo sapiens, UniProt P17947 1-270); details: protein: recombinant; tags: N-terminal GST; dsDNA, one strand shown
# Outline: as §1
# SPIB = SPIB (Homo sapiens, UniProt Q01892 1-262); details: protein: recombinant; tags: N-terminal GST; dsDNA, one strand shown
# Outline: as §1
# ELK3 = biological target: T6, ELK3 (Homo sapiens, UniProt P41970 1-407); details: protein: recombinant; tags: N-terminal GST; dsDNA, one strand shown
# T6 sequence: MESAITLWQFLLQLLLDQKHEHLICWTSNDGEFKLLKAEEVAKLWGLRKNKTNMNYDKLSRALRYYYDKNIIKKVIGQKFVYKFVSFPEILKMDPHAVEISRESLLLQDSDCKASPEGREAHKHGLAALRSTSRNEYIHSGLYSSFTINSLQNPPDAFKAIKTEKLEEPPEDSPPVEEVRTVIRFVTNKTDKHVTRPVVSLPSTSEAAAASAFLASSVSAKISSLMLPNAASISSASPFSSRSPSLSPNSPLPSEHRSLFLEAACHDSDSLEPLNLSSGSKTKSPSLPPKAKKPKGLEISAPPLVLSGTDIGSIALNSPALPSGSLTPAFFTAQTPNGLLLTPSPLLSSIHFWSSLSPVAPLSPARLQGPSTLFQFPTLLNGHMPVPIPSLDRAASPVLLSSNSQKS
# Outline: as §1
# FEV = biological target: T7, FEV (Homo sapiens, UniProt Q99581 1-238); details: protein: recombinant; tags: N-terminal GST; dsDNA, one strand shown
# T7 sequence: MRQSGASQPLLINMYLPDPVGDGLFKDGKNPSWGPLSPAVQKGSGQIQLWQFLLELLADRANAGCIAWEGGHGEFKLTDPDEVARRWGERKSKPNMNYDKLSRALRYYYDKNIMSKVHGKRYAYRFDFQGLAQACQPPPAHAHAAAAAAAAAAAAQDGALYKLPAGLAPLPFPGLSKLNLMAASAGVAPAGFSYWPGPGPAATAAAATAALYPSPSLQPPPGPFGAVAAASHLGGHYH
# Outline: as §1
# ETV5 = ETV5 (Homo sapiens, UniProt P41161 1-510); details: protein: recombinant; tags: N-terminal GST; dsDNA, one strand shown
# Outline: as §1
# HSF1 = HSF1 (Homo sapiens, UniProt Q00613 1-529); details: protein: recombinant; tags: N-terminal GST; chain copies: 3; dsDNA, one strand shown
# Outline: as §1
# SPIC = biological target: T8, SPIC (Homo sapiens, UniProt Q8N5J4 1-248); details: protein: recombinant; tags: N-terminal GST; dsDNA, one strand shown
# T8 sequence: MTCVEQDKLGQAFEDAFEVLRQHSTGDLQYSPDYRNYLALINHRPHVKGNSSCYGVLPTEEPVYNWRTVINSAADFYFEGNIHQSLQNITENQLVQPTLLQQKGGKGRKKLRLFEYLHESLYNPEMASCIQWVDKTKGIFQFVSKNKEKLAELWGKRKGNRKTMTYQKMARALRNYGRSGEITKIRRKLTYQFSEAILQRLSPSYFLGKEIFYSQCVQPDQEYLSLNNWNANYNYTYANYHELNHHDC
# Outline: as §1
# ELF4 = ELF4 (Homo sapiens, UniProt Q99607 1-663); details: protein: recombinant; tags: N-terminal GST; dsDNA, one strand shown
# Outline: as §1
# ELK4 = biological target: T9, ELK4 (Homo sapiens, UniProt P28324-2 1-405); details: protein: recombinant; tags: N-terminal GST; dsDNA, one strand shown
# T9 sequence: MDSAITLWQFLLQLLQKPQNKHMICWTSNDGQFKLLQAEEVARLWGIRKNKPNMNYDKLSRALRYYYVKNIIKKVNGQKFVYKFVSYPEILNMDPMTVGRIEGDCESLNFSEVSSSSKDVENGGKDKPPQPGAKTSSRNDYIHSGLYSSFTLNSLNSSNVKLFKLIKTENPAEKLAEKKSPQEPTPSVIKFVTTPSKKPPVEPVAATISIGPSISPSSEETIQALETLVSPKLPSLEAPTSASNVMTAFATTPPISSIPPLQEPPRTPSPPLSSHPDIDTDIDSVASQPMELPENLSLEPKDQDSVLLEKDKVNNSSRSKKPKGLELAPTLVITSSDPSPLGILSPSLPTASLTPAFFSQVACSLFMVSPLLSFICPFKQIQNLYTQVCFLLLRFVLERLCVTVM
# Outline: as §1
# ETV2 = biological target: T10, ETV2 (Homo sapiens, UniProt O00321 1-342); details: protein: recombinant; tags: N-terminal GST; dsDNA, one strand shown
# T10 sequence: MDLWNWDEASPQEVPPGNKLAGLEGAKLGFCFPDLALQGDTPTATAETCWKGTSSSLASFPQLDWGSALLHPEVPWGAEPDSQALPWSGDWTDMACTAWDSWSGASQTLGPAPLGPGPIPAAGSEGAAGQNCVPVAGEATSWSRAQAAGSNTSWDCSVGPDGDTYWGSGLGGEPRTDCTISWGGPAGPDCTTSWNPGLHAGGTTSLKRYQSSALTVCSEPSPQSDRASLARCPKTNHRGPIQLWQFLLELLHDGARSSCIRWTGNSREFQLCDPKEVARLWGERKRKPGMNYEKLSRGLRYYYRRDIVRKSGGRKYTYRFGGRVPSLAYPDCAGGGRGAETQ
# Outline: as §1
# ELF3 = biological target: T11, ELF3 (Homo sapiens, UniProt P78545 1-371); details: protein: recombinant; tags: N-terminal GST; dsDNA, one strand shown
# T11 sequence: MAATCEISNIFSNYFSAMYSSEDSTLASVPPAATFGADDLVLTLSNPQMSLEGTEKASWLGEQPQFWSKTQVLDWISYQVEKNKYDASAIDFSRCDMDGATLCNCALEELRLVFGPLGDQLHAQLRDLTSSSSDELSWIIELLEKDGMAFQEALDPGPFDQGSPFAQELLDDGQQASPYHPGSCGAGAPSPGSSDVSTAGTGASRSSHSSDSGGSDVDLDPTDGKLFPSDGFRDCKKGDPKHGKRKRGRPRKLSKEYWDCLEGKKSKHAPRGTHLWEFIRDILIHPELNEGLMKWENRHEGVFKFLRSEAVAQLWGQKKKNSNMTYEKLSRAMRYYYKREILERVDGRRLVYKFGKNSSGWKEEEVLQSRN
# Outline: as §1
# CRX = CRX (Homo sapiens, UniProt O43186 1-299); details: protein: recombinant; tags: N-terminal GST; dsDNA, one strand shown
# Outline: as §1
# ETV1 = ETV1 (Homo sapiens, UniProt P50549 1-477); details: protein: recombinant; tags: N-terminal GST; dsDNA, one strand shown
# Outline: as §1
# ETV5, sequence (P41161 whole entry): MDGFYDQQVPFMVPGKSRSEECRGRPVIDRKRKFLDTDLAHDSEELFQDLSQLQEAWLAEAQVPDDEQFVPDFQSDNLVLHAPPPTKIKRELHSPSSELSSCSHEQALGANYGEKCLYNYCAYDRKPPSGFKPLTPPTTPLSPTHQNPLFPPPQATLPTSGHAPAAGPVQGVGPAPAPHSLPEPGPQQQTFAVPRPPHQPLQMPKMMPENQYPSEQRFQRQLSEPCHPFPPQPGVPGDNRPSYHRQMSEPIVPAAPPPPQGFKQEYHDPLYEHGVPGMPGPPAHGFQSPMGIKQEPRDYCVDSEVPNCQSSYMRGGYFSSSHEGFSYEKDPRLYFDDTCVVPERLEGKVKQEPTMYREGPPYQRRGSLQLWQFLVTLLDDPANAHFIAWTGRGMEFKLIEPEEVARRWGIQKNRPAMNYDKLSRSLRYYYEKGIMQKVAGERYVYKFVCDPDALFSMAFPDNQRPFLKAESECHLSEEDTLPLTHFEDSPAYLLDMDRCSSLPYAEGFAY
# ELF1, sequence (P32519 whole entry): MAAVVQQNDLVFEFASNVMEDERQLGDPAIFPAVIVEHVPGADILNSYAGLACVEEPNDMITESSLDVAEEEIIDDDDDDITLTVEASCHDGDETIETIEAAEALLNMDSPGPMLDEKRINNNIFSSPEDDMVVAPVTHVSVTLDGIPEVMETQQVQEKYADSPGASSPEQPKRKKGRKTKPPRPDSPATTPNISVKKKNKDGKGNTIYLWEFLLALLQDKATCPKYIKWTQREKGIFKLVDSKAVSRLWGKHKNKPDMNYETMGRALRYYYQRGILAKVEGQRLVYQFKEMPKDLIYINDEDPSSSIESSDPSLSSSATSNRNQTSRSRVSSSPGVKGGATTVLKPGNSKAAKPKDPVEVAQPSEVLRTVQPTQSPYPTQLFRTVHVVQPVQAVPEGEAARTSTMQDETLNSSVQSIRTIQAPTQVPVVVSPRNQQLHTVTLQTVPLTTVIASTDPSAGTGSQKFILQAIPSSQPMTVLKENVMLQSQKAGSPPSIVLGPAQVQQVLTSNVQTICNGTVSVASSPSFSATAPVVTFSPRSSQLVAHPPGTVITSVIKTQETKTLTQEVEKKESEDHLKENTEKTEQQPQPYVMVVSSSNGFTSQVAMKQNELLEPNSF
# ELF4, sequence (Q99607 whole entry): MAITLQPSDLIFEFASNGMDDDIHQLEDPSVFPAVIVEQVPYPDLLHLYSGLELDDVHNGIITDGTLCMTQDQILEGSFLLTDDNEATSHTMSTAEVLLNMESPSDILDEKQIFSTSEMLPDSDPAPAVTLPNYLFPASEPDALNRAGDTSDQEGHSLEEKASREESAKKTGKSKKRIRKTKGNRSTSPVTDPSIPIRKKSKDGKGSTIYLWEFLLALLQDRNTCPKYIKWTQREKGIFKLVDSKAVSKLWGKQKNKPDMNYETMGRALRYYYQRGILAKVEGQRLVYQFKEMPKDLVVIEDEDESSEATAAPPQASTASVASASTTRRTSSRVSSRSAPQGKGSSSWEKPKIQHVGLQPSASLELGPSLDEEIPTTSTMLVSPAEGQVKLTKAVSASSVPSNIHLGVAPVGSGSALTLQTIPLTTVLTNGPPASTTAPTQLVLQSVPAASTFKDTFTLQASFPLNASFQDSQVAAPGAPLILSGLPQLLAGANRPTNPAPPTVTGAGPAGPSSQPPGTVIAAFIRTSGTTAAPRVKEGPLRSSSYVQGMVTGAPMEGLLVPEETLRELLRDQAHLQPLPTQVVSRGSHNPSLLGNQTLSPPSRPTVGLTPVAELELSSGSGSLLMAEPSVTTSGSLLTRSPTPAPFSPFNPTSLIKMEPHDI
# SPIB, sequence (Q01892 whole entry): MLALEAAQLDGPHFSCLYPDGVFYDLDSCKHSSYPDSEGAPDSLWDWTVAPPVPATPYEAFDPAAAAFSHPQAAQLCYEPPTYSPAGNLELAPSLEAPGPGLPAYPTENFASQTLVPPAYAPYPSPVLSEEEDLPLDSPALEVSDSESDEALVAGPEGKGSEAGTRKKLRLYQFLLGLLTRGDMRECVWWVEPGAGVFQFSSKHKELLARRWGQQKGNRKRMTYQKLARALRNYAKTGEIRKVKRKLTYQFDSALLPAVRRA
# ETV1, sequence (P50549 whole entry): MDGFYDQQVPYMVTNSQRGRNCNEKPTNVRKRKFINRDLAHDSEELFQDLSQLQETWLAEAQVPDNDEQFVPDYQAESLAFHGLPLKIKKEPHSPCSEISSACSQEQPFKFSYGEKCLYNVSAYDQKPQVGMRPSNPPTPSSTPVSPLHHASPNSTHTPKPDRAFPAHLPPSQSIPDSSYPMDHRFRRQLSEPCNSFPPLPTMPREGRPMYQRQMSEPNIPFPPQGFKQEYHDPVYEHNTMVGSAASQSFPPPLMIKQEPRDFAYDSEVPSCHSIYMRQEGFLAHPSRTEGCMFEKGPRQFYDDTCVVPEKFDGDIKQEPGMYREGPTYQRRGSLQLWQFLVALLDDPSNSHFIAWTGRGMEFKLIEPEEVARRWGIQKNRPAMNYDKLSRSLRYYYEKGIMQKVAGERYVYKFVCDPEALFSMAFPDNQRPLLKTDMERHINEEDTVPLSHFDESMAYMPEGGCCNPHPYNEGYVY
# CRX, sequence (O43186 whole entry): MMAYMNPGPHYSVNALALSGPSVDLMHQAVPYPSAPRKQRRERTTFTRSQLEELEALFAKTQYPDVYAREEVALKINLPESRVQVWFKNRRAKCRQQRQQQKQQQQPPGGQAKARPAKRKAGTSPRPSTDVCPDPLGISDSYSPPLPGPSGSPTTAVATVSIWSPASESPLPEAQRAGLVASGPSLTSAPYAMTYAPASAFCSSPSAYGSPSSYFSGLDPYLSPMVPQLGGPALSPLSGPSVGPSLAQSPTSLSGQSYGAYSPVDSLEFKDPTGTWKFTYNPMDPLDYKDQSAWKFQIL
# HSF1, sequence (Q00613 whole entry): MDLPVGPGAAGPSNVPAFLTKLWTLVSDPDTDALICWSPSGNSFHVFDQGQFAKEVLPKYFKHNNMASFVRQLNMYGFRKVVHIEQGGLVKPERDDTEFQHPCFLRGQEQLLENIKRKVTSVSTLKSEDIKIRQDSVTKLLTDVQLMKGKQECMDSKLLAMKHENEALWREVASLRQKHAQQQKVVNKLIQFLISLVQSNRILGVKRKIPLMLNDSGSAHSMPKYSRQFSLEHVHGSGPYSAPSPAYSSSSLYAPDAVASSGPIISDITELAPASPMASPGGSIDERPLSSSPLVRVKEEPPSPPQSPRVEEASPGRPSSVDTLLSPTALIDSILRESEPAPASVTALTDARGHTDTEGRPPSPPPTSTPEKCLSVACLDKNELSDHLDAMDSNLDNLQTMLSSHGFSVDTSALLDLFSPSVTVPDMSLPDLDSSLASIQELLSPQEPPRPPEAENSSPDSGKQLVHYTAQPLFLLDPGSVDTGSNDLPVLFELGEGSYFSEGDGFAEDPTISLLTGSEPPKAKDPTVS
sequence,measurement,setting,value
ACTATG,binding signal,FLI1,"1.23 fold enrichment (6-mer frequency, TF over GST control)"
same,binding signal,ELK1,"1.28 fold enrichment (6-mer frequency, TF over GST control)"
same,binding signal,GABPA,"1.37 fold enrichment (6-mer frequency, TF over GST control)"
same,binding signal,ERG,"1.19 fold enrichment (6-mer frequency, TF over GST control)"
same,binding signal,ELF1,"1.21 fold enrichment (6-mer frequency, TF over GST control)"
same,binding signal,EHF,"1.25 fold enrichment (6-mer frequency, TF over GST control)"
same,binding signal,SPI1,"1.14 fold enrichment (6-mer frequency, TF over GST control)"
same,binding signal,SPIB,"1.31 fold enrichment (6-mer frequency, TF over GST control)"
same,binding signal,ELK3,"1.2 fold enrichment (6-mer frequency, TF over GST control)"
same,binding signal,FEV,"1.21 fold enrichment (6-mer frequency, TF over GST control)"
same,binding signal,ETV5,"1.19 fold enrichment (6-mer frequency, TF over GST control)"
same,binding signal,HSF1,"1.09 fold enrichment (6-mer frequency, TF over GST control)"
same,binding signal,SPIC,"1.37 fold enrichment (6-mer frequency, TF over GST control)"
same,binding signal,ELF4,"1.26 fold enrichment (6-mer frequency, TF over GST control)"
same,binding signal,ELK4,"1.08 fold enrichment (6-mer frequency, TF over GST control)"
same,binding signal,ETV2,"1.24 fold enrichment (6-mer frequency, TF over GST control)"
same,binding signal,ELF3,"1.09 fold enrichment (6-mer frequency, TF over GST control)"
same,binding signal,CRX,"1.02 fold enrichment (6-mer frequency, TF over GST control)"
same,binding signal,ETV1,"1.24 fold enrichment (6-mer frequency, TF over GST control)"
